From PubChem BioAssay AID1220 (Sanford-Burnham Center for Chemical Genomics, 2008)
Out of some 190,000 compounds screened, about 1,300 (0.68%) were called active. Cut-off read from the data, not from the text of the source: active = inhibition above about 50%; inactive = the rest. Only a selection was taken, and actives are over-represented in it overall.

molecular target: Mannose-6-phosphate isomerase (Homo sapiens) (UniProt P34949); test: human PMI inhibitors, high substrate, primary screen, biochemical, fluorescence intensity, high mannose 6-phosphate (AID 1220); conditions: recombinant PMI enzyme, coupled fluorescence intensity; at 20 µM; active compounds read high
Sequence (P34949 whole entry, looked up): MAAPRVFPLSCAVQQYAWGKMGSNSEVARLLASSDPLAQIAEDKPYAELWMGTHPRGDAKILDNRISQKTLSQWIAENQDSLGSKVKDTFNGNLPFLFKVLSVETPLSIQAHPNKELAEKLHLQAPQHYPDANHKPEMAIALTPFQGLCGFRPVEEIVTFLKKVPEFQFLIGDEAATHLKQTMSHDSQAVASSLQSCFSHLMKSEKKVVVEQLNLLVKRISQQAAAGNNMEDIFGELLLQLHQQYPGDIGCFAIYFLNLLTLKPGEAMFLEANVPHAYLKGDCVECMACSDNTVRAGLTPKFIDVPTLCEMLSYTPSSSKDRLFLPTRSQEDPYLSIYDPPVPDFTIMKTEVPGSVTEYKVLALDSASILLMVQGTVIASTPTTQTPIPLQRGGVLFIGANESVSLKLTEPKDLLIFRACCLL

inhibition, inactive:
CCOC(=O)N1CCN(c2cc(NCCC(=O)O)c3c4c(onc24)-c2ccccc2C3=O)CC1 -2.8%
O=C(O)C1=C[C@@H](c2ccccc2)C[C@@H](OCc2ccc(CO)cc2)O1 -9.3%
CCn1c(CSCc2ccc(Cl)cc2)n[nH]c1=S -10.7%
CC(C)C[C@H](NC(=O)c1nc[nH]c1C(=O)NC(c1ccccc1)c1ccccc1)C(=O)OCc1ccccc1 15%
O=C(CSc1nnc(-c2cccs2)n1-c1ccccc1)c1ccc2c(c1)OCCO2 6.2%
O=C(Nc1ccc(NC(=O)c2cccs2)cc1)c1cccnc1 -2.7%
COC(=O)c1ccncc1N 8.9%
O=C(COC(=O)COc1ccccc1)Nc1ccccc1OC(F)F -0.8%
COc1cccc(C(=O)Nc2ccc3c(c2)C(=O)N(CCC(=O)O)C3=O)c1 3.7%
COc1ccc(S(=O)(=O)/N=C2/C=CC(=O)C(C)=C2C)cc1 43.8%
CCN(CC)C(=O)Cn1cc(S(=O)(=O)CC(=O)Nc2ccc3c(c2)OCCO3)c2ccccc21 1.2%
Cc1nc(NC(=O)CSc2nnnn2Cc2ccccc2)sc1C 5.5%
COc1ccc(C(=O)CCN2CCN(c3ccccc3F)CC2)cc1 17.7%
CC(C)CC(=O)O/N=C1\C(=O)N(Cc2ccc(Cl)cc2)c2ccc([N+](=O)[O-])cc21 22.3%
CCOC(=O)n1c(=O)n(Cc2ccc(Cl)c(Cl)c2)c2ccccc21 12.4%
COCCN1CCCC(CNCc2cn(C)nc2-c2ccc(Oc3ccccc3)cc2)C1 (stereo not drawn) 10.6%
CC/C(=N\Nc1ccccc1[N+](=O)[O-])c1ccc(O)cc1 -0.4%
CCOC(=O)C1=C(CSc2nccn2C)NC(=O)NC1c1cc(C)ccc1C (stereo not drawn) -2%
COc1ccc(N2CCN(CCC3Oc4cc([N+](=O)[O-])ccc4NC3=O)CC2)cc1 (stereo not drawn) 38.8%
COc1ccc(-n2cc(CNCC3CCOCC3)c(-c3cccc(F)c3)n2)cc1 4.6%
COc1ccc(NC(=O)c2ccco2)cc1NC(=O)c1ccco1 4.5%
N#Cc1cc(Cl)c(N2CCOCC2)cc1C#N -7.2%
CCOC(=O)C1CCN(S(=O)(=O)c2ccc(C(=O)OC)cc2)CC1 -3.3%
COc1cccc(C(=O)N2CCN(Cc3ccccc3[N+](=O)[O-])CC2)c1 -13.8%
CCN1C(=O)/C(=C/c2ccc(C)o2)N(C)C1=S 28%
CCOC(=O)/C(C#N)=C/c1ccc(OC)c(OC)c1 5%
CC(NC(=O)C1CCCN1C(=O)OCc1ccccc1)c1ccccc1 (stereo not drawn) -0.5%
Cc1ccccc1Nc1ncnc(N)n1 -3.4%
COc1ccc2nc(SCC(C)=O)c(C#N)cc2c1 -92.4%
CCOc1cc(C2CC(=O)N3CN(C4CCCCC4)CSC3=C2C#N)ccc1O (stereo not drawn) 49%
CC(=O)N1CC=C2C(C#N)=C(N)C(C#N)(C#N)C(CCc3ccccc3)C2C1 (stereo not drawn) 14%
O=c1oc2c(CN3CCOCC3)c(O)ccc2c2ccccc12 0.8%
Cc1ccc2cc(C=O)c(N(C)C)nc2c1 8.2%
CCOC(=O)c1cnc(SC2CC(=O)N(c3ccc(C)cc3)C2=O)nc1N (stereo not drawn) -5.1%
CCC(C)C(=O)N1c2ccccc2C(=C2SC(C(=O)OC)=C(C(=O)OC)S2)C(=S)C1(C)C (stereo not drawn) 48.7%
Brc1ccc(-c2nc(-c3ccccn3)no2)o1 -1.3%
CC1CCCN(c2cc(N(C)CCO)c([N+](=O)[O-])c3nonc23)C1 (stereo not drawn) 18%
C=CCOc1c(Br)cc(CNc2ccc(NC(=O)C(C)C)c(OC)c2)cc1OC 41.7%
COC(=O)CCCCC1SCC2NC(=O)NC21 (stereo not drawn) -4.5%
CCOC(=O)N/N=C1\CC(C)CC(C)(C)C1 (stereo not drawn) 4.2%
Cc1cc(C)c2cc(CNC3CCCC3)c(Cl)nc2c1 3.4%
O=C(NCC1OCCCN1S(=O)(=O)c1cc(F)ccc1F)C(=O)NC1CCCCC1 (stereo not drawn) -0.8%
CC(C)N1CCN(Cc2ccsc2)CC1CCO (stereo not drawn) 5.4%
Cc1ccc(/C=N\NC(=O)C2COc3cc4ccccc4cc3O2)o1 (stereo not drawn) 0.7%
CC(Nc1ccccc1)C(=O)Nc1ccc(F)cc1 (stereo not drawn) -11.4%
COc1cccc(/C=N/N2CCOCC2)c1O 3.6%
Cc1cc(C)nc(NC(=O)c2cc(Br)ccc2Cl)n1 -2.5%
Cc1cc(NC(=O)c2c(F)cccc2F)n(-c2nc3ccccc3[nH]2)n1 3%
COc1cccc(C(c2sc3nc(C)nn3c2O)N2CCc3ccccc3C2)c1 (stereo not drawn) 42.6%
CCOc1cc(NC(=S)NCCOC)c(OCC)cc1NC(=O)c1ccco1 22.6%
O=C(NC(c1ccccc1)c1ccccc1)C1(c2cccs2)CCOCC1 -1.3%
COc1ccc(CNS(=O)(=O)NCc2ccc(C)cc2)cc1 -7.2%
O=C(NCC1CCCO1)c1coc2nc3ccccc3nc12 (stereo not drawn) -9.5%
COc1ccc(C2=NOC(C(=O)NC3CCCCC3)C2)cc1OC (stereo not drawn) 11.9%
CCOC(=O)c1ccc(NC(=O)CSc2nnc(CNc3ccc(C)cc3)n2C)cc1 11.2%
O=C(CN1CCC(NC(=O)Cc2ccccc2)CC1)Nc1ccccc1Br -0.4%
CSc1ccc(/C=N/NC(=O)CN2CCN(Cc3ccccc3Cl)CC2)cc1 0.4%
C=CCNC(=S)N1CCN(c2ncc3c(=O)c(C(=O)O)cn(CC)c3n2)CC1 14.8%
COc1ccc(Cc2nc(-c3ccc(-n4cccc4)cc3)no2)cc1 -0.1%
C(=N\Nc1nc(N2CCCCCC2)nc(N2CCCCCC2)n1)/c1ccccc1 23.1%
COc1ccc(S(=O)(=O)N(CC(C)C)CC(C)C)c2cccnc12 10.4%
CCN(C#N)c1nc(NC(C)C)nc(NC(C)(C)C)n1 5.4%
O=C(O)C1CC=CCC1C(=O)NCCc1csc(-c2ccccc2)n1 (stereo not drawn) -17.1%
c1ccc(Nc2ccc3c4c(cccc24)CC3)cc1 17.7%
O=C1NC(c2ccccc2)=C(c2nc3ccccc3s2)C(c2ccccc2)N1 (stereo not drawn) 14.1%
CC(=O)c1ccc(NC(=O)Nc2ccc([N+](=O)[O-])cc2)cc1 -0.1%
COC(=O)/C=c1/s/c(=C(\C#N)C(=O)NCc2ccco2)n(-c2ccccc2)c1=O -5.5%
Cc1cc(C(F)F)n2nc(C(=O)Nc3ccccc3Br)nc2n1 -3.5%
CCCC[n+]1ccn(C2=C([O-])c3ccccc3C(=O)/C2=N\S(=O)(=O)c2ccccc2)c1 46.3%
CN1CCN(c2nc(-c3ccc(Cl)s3)cs2)CC1 -4.8%
CCOC(=O)CC1C(=O)NCCN1S(=O)(=O)c1ccccc1 (stereo not drawn) -2.9%
COC(=O)c1ccc(NC(=S)NC(=O)c2c(Cl)cnn2C)cc1 -3.2%
O=C(CCN1C(=O)c2cccnc2C1=O)NC1CCCCCC1 9.7%
COC(=O)Cc1sc(-c2ccccn2)nc1-c1ccccc1 21.2%
Cc1ccc(Cl)cc1NC1=C/C(=N\S(=O)(=O)c2cccs2)c2ccccc2C1=O 16.4%
Clc1ccc(-c2ccc(C=Nc3ccc(N4CCOCC4)cc3)o2)c(Cl)c1 47.6%
CC1CCN(CCOCCOc2ccc(Cl)cc2Br)CC1 -7.9%
Cc1cccc(CCN(CC(=O)NC2CCCCC2)C(=O)c2csnn2)c1 -6%

inhibition, active:
CCOc1cc(NC(=S)Nc2ccc(Cl)cc2)c(OCC)cc1NC(C)=O 55.9%
NC(=O)C1=C[C@@H](c2ccc(Br)cc2)C[C@@H](OCCCCO)O1 66.1%
COc1cc(/C=N\NC(=O)C2C(=O)NCC2c2ccccc2)cc(OC)c1O (stereo not drawn) 50.9%
Cc1cccc(N=Cc2cc3c(cc2[N+](=O)[O-])OCO3)c1 62.2%
COc1cc(Sc2ccc(C)cc2)c(OC)cc1N 67.2%
CC(C)c1ccc(/C=N/Nc2cc(N3CCOCC3)nc(N3CCOCC3)n2)cc1 68.6%
NC(CO)C(=O)NNCc1ccc(O)c(O)c1O (stereo not drawn) 60.4%
CN(C)c1cccc2c(/C=N/O)ccc(N(C)C)c12 51.7%
CCCCN(CC)CCNC(=O)CCC(=O)Nc1ccc2nc(N3CCN(C)CC3)cc(C)c2c1 58.2%
O=C(Nc1ccc2nc(-c3ccccn3)c(-c3ccccn3)nc2c1)N1CCOCC1 62.6%
CCn1c(SCC(=O)N/N=C/C=C/c2ccco2)nnc1-c1ccc(OC)cc1 52.6%
O=C(/C=C/c1cccs1)NC1CCS(=O)(=O)C1 (stereo not drawn) 54.7%
Cc1ccc(/C=C2/C(=O)N(c3ccccc3)C(=S)N2C)o1 52.2%
Cc1cc(N=Cc2c(O)ccc3ccccc23)no1 66.9%
CC1CCN(C(C(=O)NC2CCCCC2)c2cc3c(cc2[N+](=O)[O-])OCO3)CC1 (stereo not drawn) 61.1%
Cc1ccc2cccc(O)c2[n+]1[O-] 53.5%
O=c1c2ccccc2sn1-c1cc(S(=O)(=O)N2CCOCC2)ccc1N1CCCC1 77.3%
CN(C)c1ccc(NC(=O)N2CCOCC2)cc1 63.7%
CC(NC(=S)Nc1cccc(C(F)(F)F)c1)C(C)(C)C (stereo not drawn) 54.2%
CCOc1ccccc1CNc1ccc(O)cc1 59.4%
